# The full list was thinned out, with the strongest signals kept by preference.
# B1: Drgal1 (Danio rerio) (protein)
# chain: MAGVLIQNMSFKVGQTLTITGVPKPDSTNFAINIGHSPEDIALHMNPRFDAHGDQCTIVCNSFQSGSWCEEHRDDNFPFIQDKEFQIKITFTNEEFLVTLPDGSEIHFPNRQGSEKYKYMYFEGEVRIQGVEIK
# How the values were obtained:
# Assay in all cases: glycan array binding signal (z-score within array); higher = stronger binding
# Conditions in all cases: glycan notation: IUPAC condensed, linker removed
# [1] = target: Fuc(a1-2)Gal(b1-3)GalNAc(a1-3)[Fuc(a1-2)]Gal(b1-4)Glc
# Summary of the method: (§1)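 The Consortium for Functional Glycomics database supplied 3228 glycan arrays, of which those lacking an available protein sequence were dropped. The binding signal, a within-array Z-score, was averaged across arrays of the same protein sequence and across linkers. Negative scores can be read as non-binding.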
# [2] = target: Fuc(a1-2)Gal(b1-3)[Fuc(a1-4)]GlcNAc(b1-3)[Gal(b1-4)GlcNAc(b1-6)]Gal(b1-4)Glc
# Summary of the method: as §1
# [3] = target: Fuc(a1-2)[Gal(a1-3)]Gal(b1-3)GlcNAc(b1-6)GalNAc
# Summary of the method: as §1
# [4] = target: Fuc(a1-2)[Gal(a1-3)]Gal(b1-4)[Fuc(a1-3)]Glc
# Summary of the method: as §1
# [5] = target: Fuc(a1-2)[Gal(a1-4)]Gal(b1-4)GlcNAc
# Summary of the method: as §1
# [6] = target: Fuc(a1-2)[GalNAc(a1-3)]Gal(b1-3)GalNAc(a1-3)[Fuc(a1-2)]Gal(b1-4)GlcNAc
# Summary of the method: as §1
# [7] = target: Fuc(a1-2)[GalNAc(a1-3)]Gal(b1-4)GlcNAc(b1-3)Gal(b1-4)GlcNAc
# Summary of the method: as §1
# [8] = target: Fuc(a1-2)[GalNAc(a1-3)]Gal(b1-4)[Fuc(a1-3)]GlcNAc(b1-3)GalNAc
# Summary of the method: as §1
# [9] = target: Fuc(a1-3)[Gal(b1-4)]GlcNAc6S
# Summary of the method: as §1
# [10] = target: Gal(a1-3)Gal(b1-3)GlcNAc
# Summary of the method: as §1
# [11] = target: Gal(a1-3)Gal(b1-4)GlcNAc(b1-3)GalNAc
# Summary of the method: as §1
# [12] = target: Gal(a1-4)Gal(b1-3)GlcNAc(b1-2)Man(a1-3)[Gal(a1-4)Gal(b1-3)GlcNAc(b1-2)Man(a1-6)]Man(b1-4)GlcNAc(b1-4)GlcNAc
# Summary of the method: as §1
# [13] = target: Gal(b1-3)GlcNAc(b1-3)Gal(b1-4)GlcNAc(b1-6)[Gal(b1-3)GlcNAc(b1-3)]Gal(b1-4)Glc
# Summary of the method: as §1
# [14] = target: Gal(b1-3)[Fuc(a1-4)]GlcNAc(b1-6)GalNAc
# Summary of the method: as §1
# [15] = target: Gal(b1-4)GlcNAc
# Summary of the method: as §1
# [16] = target: Gal(b1-4)GlcNAc(a1-6)Gal(b1-4)GlcNAc
# Summary of the method: as §1
# [17] = target: Gal(b1-4)GlcNAc(b1-2)Man(a1-3)Man(b1-4)GlcNAc(b1-4)GlcNAc
# Summary of the method: as §1
# [18] = target: Gal(b1-4)GlcNAc(b1-2)[Gal(b1-4)GlcNAc(b1-4)]Man(a1-3)[GlcNAc(b1-4)][Gal(b1-4)GlcNAc(b1-2)Man(a1-6)]Man(b1-4)GlcNAc(b1-4)GlcNAc
# Summary of the method: as §1
# [19] = target: Gal(b1-4)GlcNAc(b1-2)[Gal(b1-4)GlcNAc(b1-6)]Man(a1-6)[Gal(b1-4)GlcNAc(b1-2)Man(a1-3)]Man(b1-4)GlcNAc(b1-4)[Fuc(a1-6)]GlcNAc
# Summary of the method: as §1
# [20] = target: Gal(b1-4)GlcNAc(b1-3)Gal(b1-4)GlcNAc(b1-2)[Gal(b1-4)GlcNAc(b1-3)Gal(b1-4)GlcNAc(b1-6)]Man(a1-6)[Gal(b1-4)GlcNAc(b1-3)Gal(b1-4)GlcNAc(b1-2)Man(a1-3)]Man(b1-4)GlcNAc(b1-4)[Fuc(a1-6)]GlcNAc
# Summary of the method: as §1
# [21] = target: Gal(b1-4)GlcNAc(b1-3)Gal(b1-4)GlcNAc(b1-3)Gal(b1-4)GlcNAc(b1-3)Gal(b1-4)GlcNAc(b1-2)[Gal(b1-4)GlcNAc(b1-3)Gal(b1-4)GlcNAc(b1-3)Gal(b1-4)GlcNAc(b1-3)Gal(b1-4)GlcNAc(b1-6)]Man(a1-6)[Gal(b1-4)GlcNAc(b1-3)Gal(b1-4)GlcNAc(b1-3)Gal(b1-4)GlcNAc(b1-3)Gal(b1-4)GlcNAc(b1-2)Man(a1-3)]Man(b1-4)GlcNAc(b1-4)[Fuc(a1-6)]GlcNAc
# Summary of the method: as §1
# [22] = target: Gal(b1-4)GlcNAc(b1-3)Gal(b1-4)GlcNAc(b1-3)Gal(b1-4)GlcNAc(b1-3)Gal(b1-4)GlcNAc(b1-3)Gal(b1-4)GlcNAc(b1-2)Man(a1-3)[Gal(b1-4)GlcNAc(b1-3)Gal(b1-4)GlcNAc(b1-3)Gal(b1-4)GlcNAc(b1-3)Gal(b1-4)GlcNAc(b1-3)Gal(b1-4)GlcNAc(b1-2)Man(a1-6)]Man(b1-4)GlcNAc(b1-4)GlcNAc
# Summary of the method: as §1
# [23] = target: Gal(b1-4)GlcNAc(b1-3)Gal(b1-4)GlcNAc(b1-3)Gal(b1-4)GlcNAc(b1-3)Gal(b1-4)GlcNAc(b1-3)Gal(b1-4)GlcNAc(b1-2)[Gal(b1-4)GlcNAc(b1-3)Gal(b1-4)GlcNAc(b1-3)Gal(b1-4)GlcNAc(b1-3)Gal(b1-4)GlcNAc(b1-3)Gal(b1-4)GlcNAc(b1-6)]Man(a1-6)[Gal(b1-4)GlcNAc(b1-3)Gal(b1-4)GlcNAc(b1-3)Gal(b1-4)GlcNAc(b1-3)Gal(b1-4)GlcNAc(b1-3)Gal(b1-4)GlcNAc(b1-2)Man(a1-3)]Man(b1-4)GlcNAc(b1-4)[Fuc(a1-6)]GlcNAc
# Summary of the method: as §1
# [24] = target: Gal(b1-4)GlcNAc(b1-6)Gal(b1-4)GlcNAc
# Summary of the method: as §1
# [25] = target: Gal6S(b1-3)GlcNAc6S
# Summary of the method: as §1
# [26] = target: Gal6S(b1-4)Glc
# Summary of the method: as §1
# [27] = target: GalNAc(a1-3)GalNAc
# Summary of the method: as §1
# [28] = target: GalNAc(b1-3)Gal(a1-6)Gal(b1-4)Glc
# Summary of the method: as §1
# [29] = target: GalNAc(b1-3)GalNAc
# Summary of the method: as §1
# [30] = target: GalNAc(b1-4)GlcNAc
# Summary of the method: as §1
# [31] = target: Glc(b1-6)Glc
# Summary of the method: as §1
# [32] = target: GlcNAc(b1-3)Gal(b1-4)GlcNAc(b1-3)Gal(b1-4)GlcNAc(b1-3)Gal(b1-4)GlcNAc(b1-3)Gal(b1-4)GlcNAc(b1-2)[GlcNAc(b1-3)Gal(b1-4)GlcNAc(b1-3)Gal(b1-4)GlcNAc(b1-3)Gal(b1-4)GlcNAc(b1-3)Gal(b1-4)GlcNAc(b1-6)]Man(a1-6)[GlcNAc(b1-3)Gal(b1-4)GlcNAc(b1-3)Gal(b1-4)GlcNAc(b1-3)Gal(b1-4)GlcNAc(b1-3)Gal(b1-4)GlcNAc(b1-2)Man(a1-3)]Man(b1-4)GlcNAc(b1-4)[Fuc(a1-6)]GlcNAc
# Summary of the method: as §1
# [33] = target: GlcNAc(b1-3)Gal(b1-4)GlcNAc(b1-6)[Gal(b1-3)]GalNAc
# Summary of the method: as §1
# [34] = target: Man(a1-2)Man(a1-2)Man(a1-6)[Man(a1-3)]Man
# Summary of the method: as §1
# [35] = target: Man(a1-2)Man(a1-3)[Man(a1-2)Man(a1-6)]Man(a1-6)[Man(a1-2)Man(a1-2)Man(a1-3)]Man
# Summary of the method: as §1
# [36] = target: Man(a1-6)Man
# Summary of the method: as §1
# [37] = target: Neu5Ac(a2-3)Gal(b1-3)GalNAc6S
# Summary of the method: as §1
# [38] = target: Neu5Ac(a2-3)Gal(b1-4)GlcNAc(b1-2)[Neu5Ac(a2-3)Gal(b1-4)GlcNAc(b1-6)]Man(a1-6)[Neu5Ac(a2-3)Gal(b1-4)GlcNAc(b1-2)Man(a1-3)][GlcNAc(b1-4)]Man(b1-4)GlcNAc(b1-4)GlcNAc
# Summary of the method: as §1
# [39] = target: Neu5Ac(a2-3)Gal(b1-4)GlcNAc(b1-3)Gal
# Summary of the method: as §1
# [40] = target: Neu5Ac(a2-3)Gal(b1-4)GlcNAc(b1-3)Gal(b1-4)[Fuc(a1-3)]GlcNAc
# Summary of the method: as §1
# [41] = target: Neu5Ac(a2-3)Gal(b1-4)GlcNAc6S
# Summary of the method: as §1
# [42] = target: Neu5Ac(a2-3)Gal(b1-4)[Fuc(a1-3)]GlcNAc(b1-3)GalNAc
# Summary of the method: as §1
# [43] = target: Neu5Ac(a2-6)Gal(b1-4)GlcNAc(b1-2)Man(a1-3)[Neu5Ac(a2-6)Gal(b1-4)GlcNAc(b1-2)Man(a1-6)]Man(b1-4)GlcNAc(b1-4)GlcNAc
# Summary of the method: as §1
# [44] = target: Neu5Ac(a2-6)Gal(b1-4)GlcNAc(b1-2)Man(a1-6)Man(b1-4)GlcNAc(b1-4)GlcNAc
# Summary of the method: as §1
# [45] = target: Neu5Ac(a2-6)Gal(b1-4)GlcNAc(b1-2)[Neu5Ac(a2-6)Gal(b1-4)GlcNAc(b1-4)]Man(a1-3)[GlcNAc(b1-4)][Neu5Ac(a2-6)Gal(b1-4)GlcNAc(b1-4)Man(a1-6)]Man(b1-4)GlcNAc(b1-4)GlcNAc
# Summary of the method: as §1
# [46] = target: Neu5Ac(b2-6)Gal(b1-4)GlcNAc
# Summary of the method: as §1
# [47] = target: Neu5Gc(a2-3)Gal(b1-4)Glc
# Summary of the method: as §1
binder,measurement,setting,value
B1,glycan array binding signal (z-score),[1],-0.59
same,glycan array binding signal (z-score),[2],0.383
same,glycan array binding signal (z-score),[3],0.084
same,glycan array binding signal (z-score),[4],-0.54
same,glycan array binding signal (z-score),[5],0.347
same,glycan array binding signal (z-score),[6],-0.091
same,glycan array binding signal (z-score),[7],-0.493
same,glycan array binding signal (z-score),[8],2.22
same,glycan array binding signal (z-score),[9],2.04
same,glycan array binding signal (z-score),[10],-0.76
same,glycan array binding signal (z-score),[11],-0.48
same,glycan array binding signal (z-score),[12],-0.114
same,glycan array binding signal (z-score),[13],1.9
same,glycan array binding signal (z-score),[14],-0.443
same,glycan array binding signal (z-score),[15],-0.448
same,glycan array binding signal (z-score),[16],0.244
same,glycan array binding signal (z-score),[17],0.231
same,glycan array binding signal (z-score),[18],-0.015
same,glycan array binding signal (z-score),[19],0.501
same,glycan array binding signal (z-score),[20],1.92
same,glycan array binding signal (z-score),[21],2.07
same,glycan array binding signal (z-score),[22],7.35
same,glycan array binding signal (z-score),[23],2.15
same,glycan array binding signal (z-score),[24],0.065
same,glycan array binding signal (z-score),[25],-0.095
same,glycan array binding signal (z-score),[26],0.281
same,glycan array binding signal (z-score),[27],0.206
same,glycan array binding signal (z-score),[28],-0.416
same,glycan array binding signal (z-score),[29],0.158
same,glycan array binding signal (z-score),[30],3.67
same,glycan array binding signal (z-score),[31],-0.633
same,glycan array binding signal (z-score),[32],1.89
same,glycan array binding signal (z-score),[33],-0.519
same,glycan array binding signal (z-score),[34],-0.589
same,glycan array binding signal (z-score),[35],-0.28
same,glycan array binding signal (z-score),[36],1.43
same,glycan array binding signal (z-score),[37],-0.412
same,glycan array binding signal (z-score),[38],3.36
same,glycan array binding signal (z-score),[39],-0.372
same,glycan array binding signal (z-score),[40],-0.022
same,glycan array binding signal (z-score),[41],-0.362
same,glycan array binding signal (z-score),[42],5.78
same,glycan array binding signal (z-score),[43],0.521
same,glycan array binding signal (z-score),[44],0.046
same,glycan array binding signal (z-score),[45],-0.106
same,glycan array binding signal (z-score),[46],0.234
same,glycan array binding signal (z-score),[47],0.145

# Reference: the supplement of paper PMC8728848
